hcDAF12 agonist = activates DAF-12 receptor from parasite H. contortus; HEK293 hcDAF-12 lit1-tk-luc reporter, luminescence; 0% DMSO, 100% Δ7-dafachronic acid; AID 652067; hit rate 1.4% among 370,000; activation, % at 6.8 µM;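 active = activation above the mean of all tested compounds plus 3 SD, cut at about 5.5% in these data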
DAX1 inh-1 = DAX1 (NR0B1) inhibition, primary screen | HEK293T StAR-luciferase reporter, SF-1/DAX-1 repression relief | hit rate 1.1% among 370,000 | inhibition, % at 6.8 µM;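 active = inhibition above the mean over all tested compounds plus 3 SD, cut at about 3.6% in these data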;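 also: higher inhibition means more luminescence from relief of DAX-1 repression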
AHR act = activators of human aryl hydrocarbon receptor. P35869. AHR-responsive luciferase reporter cells, luminescence. activation, % at 5 µM. hit rate 2.5% among 320,000; in the data active = activation above about 47%
Target sequence (P35869 whole entry, looked up): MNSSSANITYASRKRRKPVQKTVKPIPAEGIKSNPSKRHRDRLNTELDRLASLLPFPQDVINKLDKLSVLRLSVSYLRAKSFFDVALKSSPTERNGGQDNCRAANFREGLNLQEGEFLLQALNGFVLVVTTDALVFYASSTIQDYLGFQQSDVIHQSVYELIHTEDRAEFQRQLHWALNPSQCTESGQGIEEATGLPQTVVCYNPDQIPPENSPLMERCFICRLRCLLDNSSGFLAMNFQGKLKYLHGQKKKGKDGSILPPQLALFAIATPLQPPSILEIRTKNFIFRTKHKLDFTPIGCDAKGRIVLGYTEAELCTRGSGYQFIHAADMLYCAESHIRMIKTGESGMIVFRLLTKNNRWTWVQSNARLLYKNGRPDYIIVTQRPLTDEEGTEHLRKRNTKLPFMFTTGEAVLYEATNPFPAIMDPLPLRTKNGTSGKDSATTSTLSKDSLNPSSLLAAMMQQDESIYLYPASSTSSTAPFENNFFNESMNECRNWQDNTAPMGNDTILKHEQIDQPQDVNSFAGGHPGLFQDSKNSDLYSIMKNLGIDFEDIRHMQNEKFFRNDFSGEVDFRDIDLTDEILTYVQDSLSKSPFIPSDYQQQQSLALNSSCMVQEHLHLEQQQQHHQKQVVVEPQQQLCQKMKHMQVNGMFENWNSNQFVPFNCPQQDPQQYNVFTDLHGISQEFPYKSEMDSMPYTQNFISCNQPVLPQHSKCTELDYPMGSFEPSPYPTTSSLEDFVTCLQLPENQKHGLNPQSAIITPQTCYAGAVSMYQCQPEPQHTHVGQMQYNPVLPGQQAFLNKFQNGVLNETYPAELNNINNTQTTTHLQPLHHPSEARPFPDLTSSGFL
ssDAF-12 act = activators of S. stercoralis DAF-12 nuclear receptor; HEK293 ssDAF-12/GRIP1 lit1-tk-luc reporter, luminescence; % of 3 µM dafachronic acid response; activation, % at 6.8 µM; hit rate 1% among 370,000; AID 652126;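 active = activation above the mean over all tested compounds plus 3 SD, cut at about 0.9% in these data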
DAX1 inh-2 = inhibits human nuclear receptor DAX1; P51843; HEK293 Gal4-DAX1 luciferase reporter, luminescence; inhibition, % at 6.75 µM; hit rate 0.99% among 340,000; AID 504766;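 active = inhibition above the mean over all tested compounds plus 3 SD, cut at about 4.2% in these data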;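 also: inhibition shows as a rise in luminescence from relieved DAX1 repression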
hgDAF-12 ag = hgDAF-12 agonism, primary luciferase screen; HEK293 GAL4-hgDAF12 UAS-luciferase reporter, agonist luminescence; normalized to butyrate control; activation, % at 6.8 µM; hit rate 1.8% among 370,000;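 active = activation above a cutoff set at the mean of all screened compounds plus 3 SD, cut at about 10% in these data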
Each line names hits and unclear results; the compound was inactive in the other large screens. Compounds with a hit are over-represented: about 5.7% of the library has one in this group of screens.

COC(=O)C[C@H]1C[C@@H]2c3cc(NC(=O)CN(C)C)ccc3O[C@@H]2[C@H](CO)O1	none (no result: AHR act)
COc1ccc(S(=O)(=O)NC(C)C(=O)NCc2cccnc2)cc1OC (configuration not stated)	DAX1 inh-2 4.5
COc1cc(C#Cc2c(-c3cncn3C)n(C)c3ccc(-c4cnc(OC)nc4)cc23)cc(OC)c1	AHR act 51
COc1cc2nc(CN(C)Cc3nc4ccccc4c(=O)[nH]3)[nH]c(=O)c2cc1OC	none
CN(Cc1cccc(F)c1)C(=O)C1CC(=O)N(Cc2ccco2)C1 (configuration not stated)	none (no result: AHR act)
CCn1c(CNc2ccc(Cl)cc2)nnc1SCc1ccc(C)cc1	AHR act 50
Cc1cc(C)c(C(N)=O)c(Nc2cccc(Cl)c2C)n1	none
COc1cc(-c2nc3c4ccccc4nc(=S)n3[nH]2)cc(OC)c1OC	AHR act 71
O=C(CNC(=O)c1cccc(S(=O)(=O)N2CCc3ccccc32)c1)Nc1ccccc1Br	ssDAF-12 act 1.2 (no result: AHR act)
OCCC1CN(Cc2cc(F)ccc2-n2cccn2)CCN1C1CCCC1 (configuration not stated)	ssDAF-12 act 1.7
O=C(O)c1cc(=O)[nH]c2c(Cl)cccc12	hcDAF12 agonist 5.8
Cc1ccc(SCC(=O)c2c(C)[nH]c3ccccc23)cc1	none
CC(=O)c1ccc(Nc2cc(C)nc3c(C)cccc23)cc1	AHR act 49, hgDAF-12 ag 11
CN(C)c1ccc(/C=N/NC(=S)NCc2ccco2)cc1	none
C[C@@H]1CN([C@@H](C)CO)C(=O)CCCn2cc(nn2)CO[C@H]1CN(C)C(=O)Nc1ccccc1	none (no result: AHR act, DAX1 inh-2)
CCSC1=N/C(=C\c2ccc3c(c2)OCO3)C(=O)S1	none
O=C(COC(=O)CNS(=O)(=O)c1ccc(Br)cc1Cl)NCCc1ccccc1	ssDAF-12 act 1.4
Nc1ccc2c(c1)C(=O)c1ccccc1-2	DAX1 inh-2 6.1
Oc1nc(Nc2cccc(Cl)c2)sc1/C=C1\C=Nc2ccccc21	AHR act 117
CC1CC(C)CN(C(=O)c2cc3ccccc3o2)C1 (configuration not stated)	AHR act 58
Cc1ccc(S(=O)(=O)N2CCOCC2)cc1NC(=O)COC(=O)c1ccc(Cl)nc1	none
CCOC(=O)c1nnn(CC(=O)N2N=C(c3cc(C)ccc3C)CC2c2ccc(OC)cc2)c1C(=O)OCC (configuration not stated)	none
CCOc1ccc(C(=O)NC2=NCCS2)cc1	none (no result: DAX1 inh-2)
C/C(=N\N1C(=O)c2ccccc2NC1c1ccccc1)c1ccccc1O (configuration not stated)	DAX1 inh-1 3.8
COc1ccc2nc(-c3ccccn3)[nH]c2c1	AHR act 47, hgDAF-12 ag 12
Cn1c2ccc(Br)cc2c2nnc(SCC(=O)O)nc21	hcDAF12 agonist 5.7, AHR act 54
CCOc1ccc(NC(=O)C2CCCN(c3cnccn3)C2)cc1 (configuration not stated)	AHR act 64
CC(C)(C)S(=O)N1C[C@H]2CC(=O)C=C2[C@@H]1CCO (some centres not stated)	none (no result: AHR act, DAX1 inh-2)
CCOc1ccc(NC(=O)N(C2CCCCC2)C(C)c2ccncc2)cc1 (configuration not stated)	ssDAF-12 act 1.6
Cc1ccc(CN2CCN(/N=C/c3ccccc3)CC2)cc1	DAX1 inh-2 7.7
CC(=O)c1c(C)[nH]c(C(=O)N2CCc3ccccc3C2)c1C	AHR act 47.7
Nc1c(C(=O)Nc2ccc(Br)cc2)sc2nc(-c3ccco3)ccc12	AHR act 60.4
CCCc1ccc(NC(=O)C2CCCN(c3cnccn3)C2)cc1 (configuration not stated)	AHR act 48
Cc1cccc(NC(=O)C2COc3ccccc3O2)c1 (configuration not stated)	none
Cc1ccc(/C=N/N2C(=O)c3ccccc3NC2c2ccc(C)cc2)cc1 (configuration not stated)	AHR act 50
O=C(CSc1nnc(NC2CCCCC2)s1)N1CCOCC1	DAX1 inh-1 4.1
CCn1c2ccccc2c2nnc(SCc3ccccc3)nc21	AHR act 63
COc1cc(NC(=O)C2CCCO2)c(OC)cc1NC(=O)c1ccccc1 (configuration not stated)	AHR act 78.4
COc1cc(C(=O)Nc2nnc(C)s2)cc(OC)c1OC	AHR act 69
COc1ccc2c3n([n+]([O-])c2c1)CCN=C3c1ccc(Cl)cc1	none
O=[N+]([O-])c1ccccc1-c1ccc(C(=S)N2CCN(c3ccccc3)CC2)o1	ssDAF-12 act 1.7
CC(=O)Nc1cccc(/C(C)=N/NC(=O)c2cc(-c3ccncc3)nc3ccccc23)c1	none
COC(=O)Cc1nnn2c1[C@H](C)[C@H](c1ccccc1Br)OC[C@@H]2c1ccccc1	none (no result: AHR act, DAX1 inh-2)
COc1cccc(COc2ccc3ccc(=O)oc3c2)c1	ssDAF-12 act 1.0
COc1ccc2c(C)cc(N3CCOCC3)nc2c1	none
COC(=O)c1ccccc1S(=O)(=O)NNC(=O)C12CC3CC(CC(C3)C1)C2	none
O=C(O)CSc1nc2ccccc2[nH]1	none
CSc1ccccc1NC(=S)Nc1cc(C)cc(C)c1	none
Cc1ccc(NC(=S)N/N=C2\CC(C)(C)Oc3ccc(O)cc32)cc1	AHR act 70.5
Cn1cccc1C(=O)OCC(=O)NC1CCS(=O)(=O)C1 (configuration not stated)	ssDAF-12 act 2.5
NNC(=O)C1SCCN1S(=O)(=O)c1ccc(Cl)cc1 (configuration not stated)	none
Cc1cc(C)cc(NC(=O)CSc2nc(N)c(NC(=O)c3ccc(Br)o3)c(=O)[nH]2)c1	none
Cn1c(=O)oc2cc(S(=O)(=O)N3CCN(CCO)CC3)ccc21	none (no result: AHR act, DAX1 inh-2)
O=C(Nc1cc([N+](=O)[O-])ccc1C(=O)Nc1cccnc1)c1ccccc1	AHR act 66
Cc1cc(Br)ccc1SCC(=O)OC/C(O)=C(\C#N)c1nc2ccccc2[nH]1	ssDAF-12 act 1.1
O=C(NCCc1ccccc1)C1CCN(C(=O)c2ccc([N+](=O)[O-])cc2)CC1	ssDAF-12 act 0.9
CCOC(=O)C1=NN(c2ccccc2)C2=NC(C)=C(C(=O)OC)C(c3cccs3)N12 (configuration not stated)	none
COc1ccc2nc(SCC(=O)Nc3cc(OC)c(OC)cc3C(=O)O)c(C)cc2c1	none
Oc1ccc(-c2nc3ccccn3c2NCc2ccc3c(c2)OCO3)cc1	AHR act 70.7
CC(C)C[C@H](CO)Nc1nc(Nc2cccc(Cl)c2)c2ncn(C(C)C)c2n1	none
Clc1ccccc1CNCC1CCCO1 (configuration not stated)	DAX1 inh-2 5.9
O=C(N[C@H](C(=O)N1CCC[C@H]1C(=O)NC1CCCC1)c1ccccc1)C1CCCC1	none (no result: AHR act, DAX1 inh-2)
Oc1ccc(/C=N/NC(=S)Nc2cccnc2)c(O)c1	AHR act 60.1

Compound activity (PubChem)
